# Shown are actives, neighbours in structure and some others; about 3.9% of the full set was active somewhere.
# WT yeast gro inh: growth inhibition of WT strain, primary screen, mitochondrial fusion inhibitor project, WT and mutant strains, chemical genetic. AID 1362, 2008. mitochondrial fusion phenotypic screen. 190,000 compounds, 2.1% hits. inhibition, % at 10 µM; in the data active = inhibition above about 58%; tested in S. cerevisiae
# TPT1 inh: Candida albicans TPT1 enzyme inhibitors, primary screen, biochemical, fluorescence polarization. recombinant caTPT1, FP RNA substrate dephosphorylation. inhibition, % at 5 µM. 300,000 compounds, 0.81% hits;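 active = inhibition above the mean of all tested compounds plus 3 SD, set per screening campaign, cut at about 24% in these data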;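 also: plate controls were DMSO alone for no effect and ferristatin control at 100 nM for full effect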
# SKKanGAS inh: S. pyogenes SKKanGAS growth inhibitors in kanamycin, primary screen, streptokinase expression inhibitor project, SKKanGAS strain, BacTiter-Glo luminescence; inhibition, % at 7.5 µM; 300,000 compounds, 1.3% hits; AID 1662, 2009; 6 h;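 active = mean replicate score, as percent of positive control median, at least 50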;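 also: strain carries kanamycin resistance gene driven by streptokinase promoter and grows in 40 µg/ml kanamycin; loss of luminescence reflects streptokinase promoter inhibition or plain growth inhibition; 0% = median of DMSO wells and 100% = positive control at its reference dose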
# Platelet DG rel: inhibitors of platelet dense granule secretion, primary screen, cell-based, MLPCN, human platelets; human platelet-rich plasma, SFLLRN dense granule ATP release, luminescence; inhibition, %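 (compounds screened at 7.5 µM in platelet-rich plasma)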; 300,000 compounds, 0.22% hits; AID 1663, 2009;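 active = mean replicate score, as percent of positive control, at or above 50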
# PHOSPHO1 block: PubChem AID 1565; recombinant PHOSPHO1, absorbance phosphatase assay; inhibition, % at 13.3 µM; Phosphoethanolamine/phosphocholine phosphatase (Homo sapiens), Q8TCT1; 290,000 compounds, 1.1% hits; in the data active = inhibition above about 60%
# Target sequence (Q8TCT1 whole entry, looked up): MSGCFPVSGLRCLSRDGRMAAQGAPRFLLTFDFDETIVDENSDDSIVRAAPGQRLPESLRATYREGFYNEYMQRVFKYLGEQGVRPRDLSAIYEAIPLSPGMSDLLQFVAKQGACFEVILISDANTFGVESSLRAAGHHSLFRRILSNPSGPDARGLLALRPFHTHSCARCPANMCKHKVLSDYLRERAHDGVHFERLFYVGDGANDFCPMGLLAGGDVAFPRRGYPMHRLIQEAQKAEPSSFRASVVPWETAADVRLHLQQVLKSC
# Rtt109 Vps75: inhibitors of C. albicans Rtt109/Vps75 HAT, primary screen, biochemical, ThioGlo CoA-SH fluorescence, plate reader; purified Rtt109/Vps75, 4 h; inhibition, % at 34.9 µM; 330,000 compounds, 0.16% hits;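 active = inhibition of at least 50% in every replicate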
# Target sequence (Q5AAJ8 whole entry, looked up): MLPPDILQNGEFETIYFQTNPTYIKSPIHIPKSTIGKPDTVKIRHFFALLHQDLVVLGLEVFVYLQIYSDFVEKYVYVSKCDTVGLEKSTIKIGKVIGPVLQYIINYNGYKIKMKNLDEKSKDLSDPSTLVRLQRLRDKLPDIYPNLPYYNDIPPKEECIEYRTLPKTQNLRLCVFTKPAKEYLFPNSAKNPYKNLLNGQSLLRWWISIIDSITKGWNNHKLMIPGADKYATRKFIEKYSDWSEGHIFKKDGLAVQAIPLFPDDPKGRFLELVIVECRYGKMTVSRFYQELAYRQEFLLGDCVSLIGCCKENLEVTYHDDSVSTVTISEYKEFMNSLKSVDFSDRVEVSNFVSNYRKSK
# * marks the source's active call; other numbers are inactive results; . = not tested or not shown.
SMILES,WT yeast gro inh,TPT1 inh,SKKanGAS inh,Platelet DG rel,PHOSPHO1 block,Rtt109 Vps75
O=C1c2ccccc2-c2onc3ccc(NCc4ccco4)c1c23,65.8*,-70.7,23.3,5.8,1.7,19.0
Cc1ccsc1C(=O)NCCc1nnc2ccccn12,.,-1.8,1.9,0.4,35.9,-14.7
COc1ccc(C(=O)Nc2cccc(C)n2)cc1S(=O)(=O)N1CCCc2ccccc21,.,.,.,.,.,2.6
O=C1C(=Cc2cccs2)C(=O)c2ccccc21,-11.6,-3.4,-8.4,-4.9,3.2,3.5
CCCCCCOC1(c2ccccc2)OC(=O)c2ccccc21 (centres undefined),63.4*,1.7,2.4,-4.2,5.4,3.7
Cc1cccc(C)c1NC(=S)N/N=C1\CC2CC=CC12 (centres undefined),1.9,-0.5,-2.7,4.0,-69.5,13.6
COc1ccc(CCCC(=O)N/N=C/c2cccc(OC)c2O)cc1C,-8.5,-3.1,75.3*,2.7,-11.5,-6.3
CCOC(=O)C1(S(=O)(=O)c2ccc(Cl)cc2)CCN(Cc2ccc(C)cc2)CC1,71.8*,1.7,2.1,-6.2,2.9,-8.6
CC(C)OCCCNC(=S)Nc1ccc(S(N)(=O)=O)cc1,-10.1,-0.4,-2.8,-1.2,85.6*,-13.5
COc1cnn(-c2ccccc2)c(=O)c1SCc1ccc(Cl)c(Cl)c1,13.3,1.6,-1.1,-5.1,87.9*,-7.4
Cc1nn2c(NCCCn3ccnc3)cc(C(C)C)nc2c1-c1ccccc1,.,-0.7,14.8,-2.2,28.8,3.8
COc1cc(Oc2nc(C(F)(F)F)nc3ccccc23)ccc1C=O,.,0.9,3.3,4.7,.,.
CC(C)=CC(=O)N1CCCC(N2CCN(c3ccc(F)cc3)CC2)C1 (centres undefined),.,-0.5,3.4,-5.8,13.9,23.3
O=C(Nc1ccc(C(=O)NCc2ccc(F)cc2)cc1)C1=CSCCO1,.,-0.9,50.6*,9.0,42.6,-7.7
O=C(CSc1cn[nH]n1)Nc1cccc(C(=O)O)c1,.,-0.7,-3.9,-10.0,45.2,81.4*
Cn1c(=O)[nH]c(=O)c2c1nc(N1CCCCC1)n2C/C=N/Nc1ccc(C(=O)O)cc1,.,-3.4,12.3,-1.9,64.5*,0.4
Cn1c(COc2ccccc2)nnc1SCC(=O)Nc1ccc2c(c1)OCO2,1.6,1.7,-3.7,-2.9,61.0*,-2.7
CCOc1ccc(/C=C/c2c([N+](=O)[O-])c(=O)n(C)c(=O)n2C)cc1,-12.3,3.0,1.9,-1.0,51.4,1.5
O=C(CCc1nnc(CCCCc2ccccc2)o1)NCCc1cccnc1,3.2,-1.1,-1.3,3.6,44.0,-19.5
Cc1cnc(C(=O)OC(C)C(=O)NCc2ccccc2)cn1 (centres undefined),.,1.4,-2.0,-2.4,.,0.4
CN(C)CCCNC(=O)C[C@H]1C[C@H](C(=O)N2CCCCC2)[C@@]2(C)c3[nH]c4cc(CCC(=O)N(C)C)ccc4c3CCN2C1=O,.,.,.,.,.,-5.2
O=C(NNC1=C(C(=O)C(F)(F)F)CCC1)c1cccc(Cl)c1,6.8,-2.0,96.0*,1.7,-6.0,12.5
CCOC(=O)C(=O)NNc1ccc(C)cc1,61.7*,0.3,-1.6,-14.1,-3.5,3.1
Cc1ccc(C)c(NC(=S)Nc2ncccc2C)c1,67.8*,-1.2,7.3,3.5,23.9,-2.1
O=C(NCCOc1ccc(Cl)cc1)c1cccc(S(=O)(=O)N2CCCC2)c1,.,.,.,.,.,22.8
SMILES,WT yeast gro inh,TPT1 inh,SKKanGAS inh,Platelet DG rel,PHOSPHO1 block,Rtt109 Vps75
CC(C)c1ccc(NC(=O)CSc2n[nH]c(=O)n2C2CC2)cc1,.,-1.2,-6.5,6.3,36.6,-4.7
O=C(c1ccc(Cl)cc1)c1nnc(-c2ccncc2)o1,13.5,-4.2,0.9,0.7,-1.6,1.1
O=C(Nc1ccc(C(F)(F)F)cc1)c1csc(-c2ccncc2)n1,11.8,1.0,-3.6,11.6,64.3*,2.3
COc1ccc(NS(=O)(=O)c2cc(C(=O)O)ccc2C)cc1,58.6*,-3.1,-3.2,-8.4,5.7,.
CSc1cccc(NC(=S)NC(=O)CCc2ccccc2)c1,.,-2.8,59.8*,0.0,-12.6,-3.0
Cc1cc(-n2c(C)cc(C(=O)COc3ccc(F)c(F)c3)c2C)no1,.,.,.,.,.,6.0
Cc1occc1C(=O)N/N=C/c1c(O)ccc2ccccc12,.,2.0,94.2*,3.6,17.4,-55.4
O=C(Nc1nc(-c2ccccn2)cs1)Nc1ccc(F)cc1F,.,-0.4,89.9*,2.7,-83.9,-10.0
COc1ccc(C(=O)NCCCNC(=O)c2ccccn2)cc1Br,.,2.3,-1.9,-0.9,21.2,-7.8
CC(Oc1ccccc1Cl)C(=O)N1CCCN(C)CC1 (centres undefined),.,4.7,-3.2,-8.8,.,10.3
CCOC(=O)C1(C)/C(=N/Nc2ccc(S(N)(=O)=O)cc2)C(=O)C(=O)N1c1ccccc1 (centres undefined),-0.8,-5.6,4.2,0.0,2.2,-3.1
CCCc1cc(NCc2ccccn2)n2nc(C)c(-c3ccccc3)c2n1,.,-2.1,94.0*,-4.2,-9.7,0.1
Cc1c(C(=O)c2ccc(Cl)c(Cl)c2)cnc2cc3c(cc12)OCO3,61.2*,-2.1,30.6,0.2,-10.5,-16.2
Cc1nn(C(C)(C)C)c(OC(=O)c2ccc3c(c2)OCO3)c1Sc1ccccc1,74.7*,-1.9,3.7,3.1,14.7,-8.5
CC(OC(=O)Cn1cnc2c1c(=O)n(C)c(=O)n2C)C(=O)NC1(C#N)CCCCC1 (centres undefined),.,.,.,.,.,-0.4
COc1ccc(-c2cc3nc(-c4ccccc4)cc(N4CCC(O)CC4)n3n2)cc1,61.6*,1.1,39.9,9.1,47.7,14.8
O=C1c2ccccc2C2=Nc3ccccc3SC(c3cccc(F)c3)C12 (centres undefined),84.2*,-2.4,79.0*,-1.3,-11.9,18.5
Cc1ccccc1Nc1scc(-c2ccc(Cl)cc2)[n+]1-c1ccccc1C,59.4*,.,3.6,-3.7,39.7,-0.2
CC(=O)Nc1cccc(NC(=O)c2cccc(-c3ccc(O)cc3)c2)c1,.,-2.7,8.8,-0.1,11.0,6.7
O=C(NCc1ccccn1)c1ccc(NS(=O)(=O)c2ccccc2)cc1,.,3.0,-0.6,-4.7,52.7,-3.1
COc1cc(OC)cc(-c2n[nH]c(=S)n2-c2cc(OC)ccc2OC)c1,-2.0,-1.3,-0.3,-0.4,81.6*,3.6
Cc1ccc(SCCNC(=S)Nc2cc(C)cc(C)c2)cc1,76.4*,-2.4,2.7,4.5,1.9,-8.9
O=Nc1c2cc3ccccc3[nH]c-2c2ccccc12,.,.,.,.,.,-8.3
O=C(CSc1nnc(-c2ccccc2)o1)c1nnc(-c2ccccc2)o1,-6.6,19.1,7.3,2.1,93.5*,-0.8
Oc1cccc(/C=C/c2ccc3cccc(O)c3n2)c1,.,3.3,57.4*,25.2,10.9,-2.4

# Compound activity: PubChem BioAssay, several laboratories
